Test results taken from PubChem BioAssay (NCI).
This is part of a sample that, as a whole, favours compounds with a hit. Of some 83,000 tested, about 20% had one in any assay.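 Interpretation: 100, growth as untreated; towards 0, rising growth inhibition; 0, no net growth; 0 to -100, cell death. Compounds scoring below 10 were considered active.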 Unmarked numbers belong to inactive results. Active and inactive are the calls of the source.

Experiments:
Assay in all cases: NCI-60 one-dose screen, 48 h (100 = growth as untreated, 0 = no growth, -100 = all killed)
Conditions in all cases: 10 µM unless noted
SK-MEL-2 melanoma = tested on: SK-MEL-2 melanoma
EKVX NSCLC = tested on: EKVX NSCLC
SN12C renal = tested on: SN12C renal
UO-31 renal = tested on: UO-31 renal
TK-10 renal = tested on: TK-10 renal
ACHN renal = tested on: ACHN renal
A498 renal = tested on: A498 renal
CCRF-CEM leukemia = tested on: CCRF-CEM leukemia
MOLT-4 leukemia = tested on: MOLT-4 leukemia
CAKI-1 renal = tested on: CAKI-1 renal

Structure (SMILES) | growth (SK-MEL-2 melanoma) | growth (EKVX NSCLC) | growth (SN12C renal) | growth (UO-31 renal) | growth (TK-10 renal) | growth (ACHN renal) | growth (A498 renal) | growth (CCRF-CEM leukemia) | growth (MOLT-4 leukemia) | growth (CAKI-1 renal) [%]
COc1ccc(CCNc2nc3c(c(=O)n(Cc4ccc(Br)cc4)c(=O)n3C)n2C)cc1OC | 93% | 83.7% | 91.1% | 70.6% | 111% | 89.7% | 92.6% | 99.7% | 88.2% | 
Cc1cc(N2CCCCCC2)nc(NC2CCCC(Nc3ccnc4cc(Cl)ccc34)C2)n1 (stereo not drawn) | -82.2% (active) | -27.5% (active) | -90.7% (active) | -93.5% (active) | -81.2% (active) | -98.6% (active) | -74.7% (active) | -29.2% (active) | -51.8% (active) | 
c1csc(C2=NN3C(C2)c2ccccc2OC3c2ccncc2)c1 (stereo not drawn) | 96.3% | 78.2% | 89.9% | 64.5% | 111% | 97.7% | 110% | 95.8% | 94.4% | 
O=C(CN(C(=O)Cn1c(=O)n2nnnc2c2ccccc21)c1ccccc1C(F)(F)F)Nc1ccc(C(F)(F)F)cc1 | 105% | 101% | 100% | 81.1% | 111% | 102% | 116% | 107% | 104% | 
N#C/C(=C\c1ccc(-c2ccc(Cl)c(Cl)c2)o1)c1nc(-c2ccco2)cs1 | 108% | 52.4% | 98.6% | 69.2% | -7.19% (active) | 94% | 94.2% | 94.1% | 104% | 
COc1ccc(C(=O)/C=C/c2cccnc2Nc2cc(OC)c(OC)c(OC)c2)cc1 | 47.4% | 61.9% | 8.5% (active) | 51.1% | 44.9% | 16.4% |  | -16.5% (active) | 2.59% (active) | 32.2
NC(N)=N/N=C(/c1ccccc1)c1ccc(F)cc1 | -15.1% (active) | 35.1% | 17.2% | -8.69% (active) | 50.5% | 29.3% | -16.6% (active) | -14.3% (active) | -10.1% (active) | 
COc1cccc(NC(=O)c2sc3nc(C)c(C(C)=O)cc3c2N)c1 | 24.5% | 56.4% | 55.9% | 75.2% | 55.7% | 63.3% | 17.2% | 51.6% | 44.9% | 
Cc1cc2c3ccccc3ccc2[n+]2ccccc12 | 40.5% | 14.5% | -7% (active) | 56.9% | 88.4% | 95.1% | 9.14% (active) | 48.7% | 2.74% (active) | 
Clc1ccc2nc3nc4ccc[nH]c4cc3c2c1 | 88.5% | 68.2% | 90.8% | 78.4% | 43.1% | 85.9% | 109% | 71.4% | 80.5% | 
Cn1ccnc1C(=O)/C=C/c1ccc(CC(=O)Nc2ccccc2)cc1 | 54.6% | 17.6% | 16.1% | 16% | 17.6% | 29% | 44.9% | 2.06% (active) | -1.23% (active) | 
COc1ccc(/C=C/C(=O)c2ccc(O)c(CN3CCN(c4cc5c(cc4F)c(=O)c(C(=O)O)cn5C4CC4)CC3)c2)cc1 | 34.5% | 57.3% | 7.55% (active) | 3.15% (active) | 52.7% | 25.5% | -0.877% (active) | 28.6% | 45.7% | 
C=CC(=O)Nc1cccc(-c2nc(SC)nc(NCCN3CCOCC3)c2C#N)c1 | 82.6% | 86.5% | 81.2% | 61.4% | 134% | 80.8% | 78.3% | 95.6% | 75.9% | 
CC[N+](CC)=c1sc2c(s1)C(c1ccc(Cl)cc1)Oc1ccc(Cl)cc1-2 (stereo not drawn) | -31.3% (active) | 16.4% | 5.19% (active) | 70.5% | 44% | 88.5% | 28.6% | -17% (active) | -10.1% (active) | 
Oc1ccc(N=Cc2ccccc2O)cc1 | 141% | 103% | 102% | 77.3% | 101% | 88.3% | 112% | 79.5% | 89.6% | 
Cc1cc(N2CCSCC2)nc(NC2CCCC(Nc3ccnc4cc(Cl)ccc34)C2)n1 (stereo not drawn) | -81% (active) | 24.1% | -29% (active) | -94% (active) | -57.9% (active) | -61.9% (active) | 22.9% | -20.5% (active) | -9.85% (active) | 
CCNC(=O)Oc1ccc(/C(=C(\C)c2ccc(Cl)cc2)c2ccc(OCCN3CCCCC3)cc2)cc1 | 62.9% | 57.4% | 64.8% | 39.3% | 83.7% | 79.9% | 83.6% | 22.4% | 10.7% | 
COc1cc(-c2nn(-c3ccc(C)cc3)cc2C(=O)O)ccc1O | 93.5% | 88.3% | 99.8% | 74.7% | 133% | 97.5% | 110% | 97.5% | 83.2% | 
CCCCC(=O)OCC1OC(n2cnc3c(=S)nc[nH]c32)C(OC(=O)CCCC)C1OC(=O)CCCC (stereo not drawn) | 46.2% | 31.3% | 27.4% | 35% | 14.9% | 17.2% | 24.8% | 28.4% | 15.3% | 
CCOC(=O)c1c(C(=O)OCC)c2cc(-c3ccn4c(C(=O)c5ccccc5)c(C(=O)OCC)c(C(=O)OCC)c4c3)ccn2c1C(=O)c1ccccc1 | 89.8% | 90.4% | 93.6% | 66.6% | 112% | 96.3% | 86.8% | 72.9% | 68.1% | 
CN1CCN(c2nc(NCCCCNc3ccnc4cc(Cl)ccc34)c3ccccc3n2)CC1 | 87.3% | 80.7% | 79.8% | 46.1% | 73% | 74.3% | 71.1% | 35.3% | 43.9% | 
N#Cc1nnn(-c2ccc(S(N)(=O)=O)cc2)c1NC(=O)CCl | 106% | 91.4% | 88.3% | 86.5% | 96.4% | 108% | 91.5% | 88.8% | 92.4% | 
CCC(=O)c1ccc(Cl)s1 | 102% | 117% | 101% | 98% | 103% | 107% | 98.4% | 101% | 94% | 
O=C(CN1CCCCC1)Nc1ccc2oc(=O)ccc2c1 | 96.8% | 101% | 101% | 79.1% | 108% | 111% | 106% | 86% | 83.1% | 
COc1ccc(-c2cc(-c3ccc(Nc4ccnc5cc(Cl)ccc45)cc3)nc(N3CCOCC3)n2)cc1 | 90.3% | 90.4% | 49.2% | 87.8% | 9.38% (active) | 80.7% | 86.6% | 3.53% (active) | 23.9% | 
COc1ccc(C2C(C#N)=C(N)Oc3n[nH]c(-c4cccs4)c32)cc1I (stereo not drawn) | 101% | 96% | 96.5% | 81.8% | 99.7% | 98.5% | 77.4% | 76.3% | 74.9% | 
O=C1/C(=C/c2cn(-c3ccccc3)nc2-c2ccccc2)SC(=S)N1CCc1ccccc1 | 108% | 96.6% | 98.6% | 88.5% | 106% | 104% | 95.7% | 102% | 99.4% | 
